The text below walks through data of PubChem BioAssay (Tox21).

Active and inactive are the calls of the source. A call without a number means that no potency is given here. Calls follow the shape of the dose curve; as a rule, active = well fitted activation curve with a large enough effect in the repeat runs; inconclusive = weak or mixed curves; inactive = flat fitted curve, though single readings scatter.

KiSS-1 receptor (Homo sapiens), sequence (Q969F8 whole entry, looked up): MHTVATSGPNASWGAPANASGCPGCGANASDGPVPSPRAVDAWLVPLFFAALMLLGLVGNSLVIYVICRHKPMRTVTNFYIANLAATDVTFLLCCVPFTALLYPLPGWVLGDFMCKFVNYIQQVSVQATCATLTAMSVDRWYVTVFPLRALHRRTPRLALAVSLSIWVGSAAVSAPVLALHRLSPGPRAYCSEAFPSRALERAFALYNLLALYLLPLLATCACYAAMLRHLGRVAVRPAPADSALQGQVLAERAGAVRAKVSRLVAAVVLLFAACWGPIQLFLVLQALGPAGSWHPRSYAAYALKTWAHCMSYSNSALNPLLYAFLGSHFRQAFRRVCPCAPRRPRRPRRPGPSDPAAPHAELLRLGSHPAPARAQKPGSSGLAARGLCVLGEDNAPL

This test concerns the target KiSS-1 receptor (Homo sapiens) (UniProt Q969F8). Kind of test: Human kisspeptin (KISS1R) small molecule agonists, calcium flux assay in KISS1R-HEK293 cells (AID 1920064). As to conditions: KISS1R-HEK293, calcium flux fluorescence, agonist; series mostly up to 76.8 µM. From the text: National Center for Advancing Translational Sciences [NCATS]
Division of Preclinical Innovation [DPI]
U.S. Environmental Protection Agency [EPA]
National Institutes of Environmental Health Sciences [NIEHS]
National Toxicology Program [NTP]
U.S. Food and Drug Administration [FDA]
Kisspeptin and its receptor KISS1R play key roles in mammalian reproduction due to their involvement in the onset of puberty and control of the hypothalamic-pituitary-gonadal axis such as regulates GnRH release from the hypothalamus. The kisspeptin/KISS1R system also plays a direct role in peripheral organs (including the ovary, testis, uterus, and placenta) and is implicated in reproductive diseases such as miscarriage and polycystic ovary syndrome (PCOS). Abnormal KISS1R activity is associated with abnormal puberty, infertility, endometriosis, and hormone-dependent tumors. The KISS1 receptor (KISS1R, also called GPR54), a G-protein-coupled receptor (GPCR), acts (through phospholipase C) to increase intracellular inositol trisphosphate and then release intracellular calcium stores. Cell-based KISS1R-HEK293 assay is using HEK293 cells that have been genetically engineered to express the human KISS1R, which activity can be measured by calcium signaling. A compound/drug can activate (agonist) KISS1R that can be monitored by levels of intracellular calcium.
KISS1R-HEK293 cells developed by Codex Corp contain human KISS1R gene, which was stably integrated into HEK 293 cells. The compound activation can be detected by fluorescence intensity via calcium flux assay. This cell line has been used to screen the Tox21 10K compound library to identify agonists of KISS1R.
KISS1R-Hek293 cells were dispensed at 1500 cells/4uL/well in 1536-well black wall/clear bottom plates using a multidrop dispenser. After the assay plates were incubated at a 37 C/5% CO2 incubator for 18 hours, 4 microL of Calcium Dye Solution was added to each well. The plates were incubated at 37 C for 1 hour. And then 23 nL of compounds dissolved in DMSO, positive controls, or DMSO only was transferred to the assay plate by a pin tool station. The fluorescence intensity in the plates was measured using FDSS 7000EX kinetic plate reader with a filter set of Ex/Em=480/540 for 3 min at 1 sec intervals. Each test compound was measured at 15 concentrations and in triplicates.
(Calcium assays in cells follow changes in intracellular calcium, usually with a dye or a luminescent sensor.)
For `CCCCC[Si](OCC)(OCC)OCC`, the Potency result is “inactive”.

Turning to `CC1=C(C/C=C(\C)CCC[C@H](C)CCC[C@H](C)CCCC(C)C)C(=O)c2ccccc2C1=O`, the Potency result is “inactive”. On to `C=CC(=O)OCCn1c(=O)n(CCOC(=O)C=C)c(=O)n(CCOC(=O)C=C)c1=O`, for which the Potency result is “inactive”. The same measure for `CCCCCc1ccc(O)cc1`: “inactive”; for `CCCCNCC`: “inactive”.

On to `CCN(CC)c1cccc(O)c1`, for which the Potency result was “inactive”.

As to `CNCc1cc(F)ccc1Oc1ccc(Cl)c(Cl)c1`, the Potency result was “inactive”. As to `C[C@]12CC[C@H]3C(=CCc4cc(O)ccc43)[C@@H]1CCC2=O`, the Potency entry was “inactive”. In the case of `CC(=O)OC(C(=O)c1ccccc1)c1ccccc1` (stereo not given), the Potency entry is “inactive”. Regarding `CC(S)C(C)S` (stereo not given), the Potency entry is “inactive”. For `CC(C)=CCOc1ccc(/C=C/C(=O)c2ccc(OCC=C(C)C)cc2OCC(=O)O)cc1`, the Potency entry was “inactive”.

`COc1ccc2cc([C@H](C)C(=O)O)ccc2c1`: the Potency entry was “inactive”.

In the case of `NS(=O)(=O)c1cc2c(cc1Cl)NC(CSCc1ccccc1)=NS2(=O)=O`, the Potency result was “inactive”.

For the molecule `Clc1ccc(Cn2c(CN3CCCC3)nc3ccccc32)cc1`, the Potency result was “inactive”. For the molecule `c1ccc(-c2nc[nH]c2-c2ccccc2)cc1`, the Potency entry was “inactive”. For `CC(C)COC(=O)c1ccc(O)cc1`, the Potency entry is “inactive”. For `OC/C=C/c1ccccc1`, the Potency result was “inactive”. The same measure for `CC(=O)OC(OC(C)=O)c1ccc([N+](=O)[O-])o1`: “inactive”; for `O=C(O)[C@H](O)c1ccccc1`: “inactive”; for `CC(C)OC(=O)CCC(=O)OC(C)C`: “inactive”. As for `C[C@]12CCC(=O)C=C1CC[C@H]1[C@@H]3CC[C@](O)(C(=O)CO)[C@@]3(C)C[C@H](O)[C@@]12F`, the Potency result was “inactive”. Turning to `NCc1cccc(C2CCN(C(=O)c3ccc(C#Cc4ccccc4F)o3)CC2)c1`, the Potency entry was “inactive”. `CCN(CC)CCOc1ccc2c(c1)C(=O)c1cc(OCCN(CC)CC)ccc1-2`: the Potency entry is “inactive”. For `C[C@@H]1C[C@H]2[C@@H]3CCC4=CC(=O)C=C[C@]4(C)[C@@]3(Cl)[C@@H](O)C[C@]2(C)[C@@]1(OC(=O)c1ccco1)C(=O)CCl`, the Potency result is “inactive”. For the molecule `CCCCCCCC/C=C/CCCOC(C)=O`, the Potency entry was “inactive”. Take `COc1cc(C)cc(O)c1`: the Potency entry is “inactive”. With `CC(COc1ccccc1)NN` (stereo not given), the Potency entry was “inactive”. In the case of `NC(N)=NS(=O)(=O)c1ccc(N)cc1`, the Potency result was “inactive”. As for `C[C@@H]1C[C@H]2[C@@H]3C[C@H](F)C4=CC(=O)C=C[C@]4(C)[C@@]3(F)[C@@H](O)C[C@]2(C)[C@@]1(O)C(=O)CO`, the Potency entry is “inactive”. For `O=C1OC(=O)c2cc(Oc3ccc4c(c3)C(=O)OC4=O)ccc21`, the Potency result is “inactive”.

With `CCCCNc1ccc(C(=O)OCCOCCOCCOCCOCCOCCOCCOCCOCCOC)cc1`, the Potency entry was “inactive”.

`CCN(CC)CCNc1ccc(CO)c2sc3ccccc3c(=O)c12`: the Potency entry was “inactive”. For `Clc1cc(Cl)c2c(c1)N=C1CCCCCN1C2`, the Potency entry was “inactive”.

Take `O=C1Nc2ccc([N+](=O)[O-])cc2C1=O`: the Potency result was “inactive”. In the case of `O=S(=O)(O)c1cc(I)c(O)c2ncccc12`, the Potency entry was “inactive”. For the molecule `CC(C)NC(=O)NC(C)C`, the Potency result is “inactive”. On to `CC(C)(CO)C(O)C(=O)NCCCO` (stereo not given), for which the Potency entry was “inactive”. Turning to `Fc1ccc(C(c2ccc(F)cc2)N2CCNCC2)cc1`, the Potency result was “inactive”.

For the molecule `NC1(c2ccc(-c3nc4ccn5c(=O)[nH]nc5c4cc3-c3ccccc3)cc2)CCC1`, the Potency result was “inactive”.

On to `CCCCOCC(C)OCC(C)O` (stereo not given), for which the Potency entry is “inactive”.
